# Assay outcomes as filed in PubChem.
# PGK inhibitor – T. brucei PGK inhibition | Potency, µM (series often up to 57.5 µM), usual class: inhibitors | PGK/GAPDH coupled, Kinase-Glo luminescence, 60 min | 0.043% of 380,000 active; further: nearly all actives have a fitted effect of over 60% in size
#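 Luminescent ATP detection (Kinase-Glo Plus) follows a 60-minute room-temperature incubation, with wells lacking PGK as controls. Buffer: 100 mM TEA (pH 7.6), 5 mM MgCl2, 0.01% Tween-20. Coupling enzyme GAPDH (100 nM final) supplies unstable 1,3-BPG in-well.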
# GLS inh – inhibitors of human glutaminase (GLS); O94925; AID 624170; 0.21% of 410,000 active; Potency, µM (doses to about 45.5 µM), hits mostly inhibitors; GLS enzymatic activity, qHTS titration
# Target sequence (O94925 whole entry, looked up): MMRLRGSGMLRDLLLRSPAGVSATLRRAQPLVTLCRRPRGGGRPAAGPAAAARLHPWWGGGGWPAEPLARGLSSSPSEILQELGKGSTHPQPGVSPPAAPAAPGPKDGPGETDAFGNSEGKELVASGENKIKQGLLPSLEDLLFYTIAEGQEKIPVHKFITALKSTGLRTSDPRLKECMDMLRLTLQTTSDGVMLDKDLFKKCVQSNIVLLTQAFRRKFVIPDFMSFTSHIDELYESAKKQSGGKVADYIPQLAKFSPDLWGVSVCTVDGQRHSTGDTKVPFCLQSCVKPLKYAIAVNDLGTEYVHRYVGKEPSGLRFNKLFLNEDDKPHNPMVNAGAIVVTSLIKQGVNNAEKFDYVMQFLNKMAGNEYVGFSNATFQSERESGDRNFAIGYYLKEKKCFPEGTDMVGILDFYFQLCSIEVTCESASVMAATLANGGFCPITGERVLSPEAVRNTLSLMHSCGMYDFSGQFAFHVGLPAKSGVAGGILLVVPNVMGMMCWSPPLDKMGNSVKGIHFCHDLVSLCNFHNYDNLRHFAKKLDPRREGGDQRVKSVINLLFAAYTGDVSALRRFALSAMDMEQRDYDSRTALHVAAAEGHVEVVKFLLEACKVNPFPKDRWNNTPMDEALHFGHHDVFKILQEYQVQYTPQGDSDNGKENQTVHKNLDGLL
#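 Assay buffer: 45 mM KH2PO4 pH 8.2, 0.02% Tween-20. hKGA acts on L-glutamine (1 mM solution added); product glutamate is reported by an oxidase/peroxidase Amplex Red coupling, with fluorescence taken at baseline and 30 min.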
# PI4K2A inh – PI4K2A (human) kinase inhibition | AID 1346378 | 0.13% of 420,000 active | Q9BTU6 | purified PI4K2A, ADP-Glo luminescence, 1 h; stronger effect = lower value | activity change, negative = inhibition, % at 76.9 µM; in the data active means activity change below about -50%; inconclusive means mostly about -30% to -49%
#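 ADP-Glo luminescence measured ADP generated by PI4K2A enzyme (4 ug/mL before mixing) with 1.2 mM PI substrate (pre-mix) and 300 microM ATP (pre-mix). Tris pH7.5 buffer with MgCl2, Triton X-100; 1 h reaction at ambient temperature.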
# CCT modulator – modulators of cytosolic chaperonin (CCT/TRiC) activity | purified chaperonin ATPase assay, HTRF ADP detection, 30 min | activity change, % (test concentration not listed), hits read low | 0.3% of 360,000 active | AID 651819; in the data active means activity change below about -30%
#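 TRiC (40 or 20 nM final, by batch activity) in 30 mM Tris pH 7.4, 100 mM KCl, 5 mM MgCl2, 1 mM DTT was treated with compound at 76 uM single dose, then 10 uM ATP, 30 min at 37 °C. ADP was read by HTRF Transcreener.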
# PINK1 modulator – PINK1 expression modulation. PINK1 immunofluorescence, high-content cytometry, 24 h. 0.2% of 410,000 active. Potency, µM (highest dose often 76.6 µM), actives largely listed as activators; active means well fitted activation curve with a large enough effect; inconclusive means small, poorly fitted or top-dose-only effect; cell line not stated here; further: nearly all actives have a fitted effect of over 65% in size
#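 Compound titrations (5 concentrations, 24 h) on a stable cell line; DMSO and CCCP controls. Endpoint: fixed-cell PINK1 immunofluorescence with mitochondrial, cell and nuclear markers, scanned by microplate cytometer.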
# Numbers stand for hits; 0 = inactive; ? = inconclusive; - = no result given; ! = not active in a repeat. Compounds with a hit are over-represented: about 0.78% of the library has one in this group of screens. Unless noted, the call rests on the fitted dose curve; in most records, active means well fitted curve in the direction sought with a large enough effect; inconclusive means small, poorly fitted or top-dose-only effect, or another doubt; inactive means no such curve, though single readings can be large; an effect the other way counts as inactive or inconclusive.
SMILES,PGK inhibitor,GLS inh,PI4K2A inh,CCT modulator,PINK1 modulator
CC(=O)OCC(=O)[C@@]12N=C(C)O[C@@H]1C[C@H]1[C@@H]3CCC4=CC(=O)C=C[C@]4(C)[C@H]3[C@@H](O)C[C@@]12C,-,-,0,-,-
C=C(C)C(=O)Nc1ccc(OC(F)(F)C(F)F)c(NC(=O)C(=C)C)c1,?,12.6µM,0,0,0
CCCCOC(=O)Cn1c(-c2ccccc2)nc2ccccc2c1=O,0,0,0,0,0
COc1ccccc1/C=C/CN1CCC(Oc2cc(C(=O)NC3CC3)ccc2OC)CC1,0,0,0,-34,0
O=S(=O)(NCc1nnc2n1CCN(Cc1ccccc1Cl)CC2)c1ccccc1,-,-,-,-,0
COc1ccnc2c1c(=O)n(Cc1ccc(Cl)cc1Cl)c(=O)n2C,0,11µM,0,0,0
CCCCSc1ccc2nc(-c3ccc(C#N)cc3)cn2c1,0,0,0,0,0
CC1CCCN(c2ccc(N)cc2C(N)=O)C1 (centres undefined),0,7.1µM,0,0,0
COc1ccc2[nH]c3c(=O)n(CCCCC(=O)NCCN4CCCC4)c(=S)[nH]c3c2c1,0,0,0,0,?
COc1ccc(-c2cc(C(F)(F)F)c3c(n2)sc2c(O)cc(=O)[nH]c23)c(OC)c1,0,0,-56,0,0
CC(=O)Nc1ccc(NC(=O)CN2C(=O)CCc3cc(S(=O)(=O)N4CCCCC4)ccc32)cc1,0,0,0,-,0
C[C@@H]1[C@@H](Sc2ccccc2)CC(=O)O[C@@H]1c1ccc(-c2ccccc2)cc1,0,0,-63,0,0
Cc1ccc(S(=O)(=O)Cc2ccc(C(=O)O)o2)cc1,?,13µM,0,0,0
COCCNc1nc2c(c(=O)n(Cc3ccccc3F)c(=O)n2C)n1C,0,16µM,0,0,0
CCOc1cc(S(=O)(=O)NCCc2ccc(OC)c(OC)c2)c(OCC)cc1-n1cnnn1,0,0,0,0,0
CC(=O)Nc1ccc(S(=O)(=O)Oc2cccc(/C=C3\SC(N)=NC3=O)c2)cc1,0,18µM,0,0,0
COC(=O)c1ccccc1C(=O)N1CCc2c(cnc(C)c2CNC(=O)c2ccccc2F)C1,-,-,-,-,0
Nc1ccc(N2CCCCC2)cc1N1CCCCC1,0,0,0,0,16µM
Cc1ccc(S(=O)(=O)C(CNC(=O)COc2ccccc2)c2cccs2)cc1 (centres undefined),10µM,?,0,-,0
O=C1C=C(N2CCOCC2)c2ccccc2C1=O,0,0,-75,0,0
Cc1ncc(-c2ccc(F)cc2)c(C2CCCN(Cc3cccc(O)c3)C2)n1 (centres undefined),-,-,-,-,0
COc1cc(/C=C/C(=O)OCC(=O)Nc2ccc(C)cc2[N+](=O)[O-])ccc1O,0,5.62µM,0,0,0
COc1ccc(-n2c(CCNC(=O)c3ccccc3C(F)(F)F)nnc2SC)cc1,-,-,-,-,0
COc1ccc(N(CC(=O)NC2CCCCCC2)S(=O)(=O)c2c(C)nn(C)c2C)cc1,0,0,0,0,0
Clc1ccc(C(Cn2ccnc2)OCc2ccc(Sc3ccccc3)cc2)c(Cl)c1 (centres undefined),-,-,0,-,-
SMILES,PGK inhibitor,GLS inh,PI4K2A inh,CCT modulator,PINK1 modulator
Cc1ccc(S(=O)(=O)Nc2ccccc2CNc2ccc(Br)cn2)cc1,0,0,0,0,16µM
COc1cc(CN2CCOc3ccc(CN4CCC(O)(c5cccnc5)CC4)cc3C2)cc(OC)c1,-,-,-,-,0
CCn1c(/C=C/c2c[nH]c3ccccc23)nc2ccccc2c1=O,0,0,0,0,?
Cc1ncc2c(c1CNC(=O)c1ccc3c(c1)OCO3)CCN(C(=O)c1ccoc1)C2,-,-,-,-,0
COCc1nn2c(N)c(-c3ccccc3)cnc2c1-c1ccccc1,0,0,0,-44,0
CCOc1cc(S(=O)(=O)NCc2ccc(OC)cc2)c(OCC)cc1-n1cnnn1,0,0,0,0,5.62µM
Cc1ccccc1-c1ccc(CN2CCc3nnc(CNC(=O)c4ccccn4)n3CC2)cc1,-,-,-,-,0
O=C(COC(=O)c1cc(-c2ccccc2Cl)nc2ccccc12)Nc1ncc(C(F)(F)F)cc1Cl,0,0,0,0,0
CCCCn1c(NC(=O)c2ccccc2Cl)c(C#N)c2nc3ccccc3nc21,0,0,0,0,40µM
COc1ccc(-c2coc3cc(OC(C)=O)ccc3c2=S)cc1,0,0,0,0,18µM
CCCCNC(=O)CCCCCNS(=O)(=O)c1ccc(OC)cc1,0,0,0,-41,0
COc1cccc(Cn2c(=O)c(-c3cccs3)nc3cnc(Nc4cccc(OC)c4)nc32)c1,-,-,-,-,0
COCCNC(=O)/C(C#N)=C/c1ccc(O)cc1,?,0,-69,0,0
CC(=O)Nc1ccc(-c2cn3ccsc3n2)cc1,0,0,0,0,0
CCCCC/C=C/C/C=C/CCCCCCCC(=O)NC(C)c1ccccc1 (centres undefined),-,0,-,-,-
CC[n+]1ccc(/C=C/c2c[nH]c3ccccc23)cc1,0,0,0,0,25µM
COc1ccc(-c2cc(C(F)(F)F)c(C#N)c(SCC(=O)Nc3nc(C)co3)n2)cc1,0,0,0,0,8.9µM
COc1ccc(-c2nn(-c3ccccc3)cc2/C=C2/SC(=S)N(CCC(=O)O)C2=O)c(C)c1,0,?,0,0,0
C#Cc1ccc([C@@H]2C=C(C(=O)Nc3ccccc3)O[C@H](OCC)[C@H]2CCCO)cc1,0,0,0,0,0
CC(=O)Oc1ccc2c(=O)c(-c3ccccc3)coc2c1,0,0,0,0,0
COc1cc(/C=C/CN2CCOc3ccc(C(O)c4cccnc4)cc3C2)ccc1O (centres undefined),-,-,-,-,0
Cc1c(F)cc2c(=O)c(C(=O)O)cn3c2c1CCC3C (centres undefined),-,-,0,-,-
Cc1cc(C)nc(-c2cccc3c2OC(CNC(=O)c2ccc(Cn4nc(C)cc4C)cc2)C3)n1 (centres undefined),-,-,-,-,0
CO[C@]1(NC(=O)CSCC#N)C(=O)N2C(C(=O)O)=C(CSc3nnnn3C)CS[C@H]21,-,0,-,-,-
O=C(CN1CCN(c2ccccc2)CC1)N1CCc2ccccc21,0,0,0,0,0
Cc1ccc(N2C(=O)c3cccc4c(N)ccc(c34)C2=O)c2cccnc12,0,0,0,0,40µM
O=C(Nc1nc(-c2ccc3ccccc3c2)cs1)C1CCN(S(=O)(=O)c2cccs2)CC1,0,0,0,-51.4,0
Cc1ccc(S(=O)(=O)CC(C)N2CCOCC2)c(S(=O)(=O)CC(C)N2CCOCC2)c1 (centres undefined),0,0,0,-41,0
COc1cccc(C(CCc2cc(OC)c(OC)c(OC)c2)NC(C)=O)c1 (centres undefined),0,0,0,-73.8,0
COc1cccc(/C=N/n2c(C3CCCCC3)n[nH]c2=S)c1O,0,7.9µM,0,0,0
